# Rows were chosen to be rich in hits. Some 9.4% of all compounds tested hit in one or more screens of this group.
# HTT ATP protect: qHTS Multiplex Assay to Identify Dual Action Probes in a Cell Model of Huntington: Cytoprotection (ATP); 230,000 compounds, 0.14% hits; AID 1471, 2008; Potency, µM (doses to about 56.4 µM), without a hit: cytoprotection (ATP increase), actives largely listed as activators; PC12 HTT-Q103 induced, cytoprotection, ATP luminescence, 40 h; also: potency is read from the fitted curve at half-maximal effect; % of control where 0% means no effect; nearly all actives have a fitted effect of over 45% in size
#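 Huntington model: PC12 line, ecdysone-inducible HTTQ103 exon1–GFP, tebufenozide 100 nM. Test articles in a dose series. Endpoint luminescence from cellular ATP.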
# IMPase cell inh: qHTS Assay for Identifying the Cell-Membrane Permeable IMPase Inhibitors | Inositol monophosphatase 1 (Rattus norvegicus), P97697 | CHO-M1 cells, IP1 accumulation, HTRF TR-FRET ratio | inhibition (IP1 accumulation), % at 46.1 µM | 120,000 tested, under 10 active | AID 901, 2007; active = well fitted curve in the direction sought with a large enough effect in the signal ratio, not every such curve was filed as active; inconclusive = small, poorly fitted or top-dose-only effect, or a change in a side signal; inactive = no such curve, though single readings can be large or run the other way; the % refers to the signal ratio;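 also: cells stimulated with carbachol in lithium chloride buffer; plate controls were DMSO basal wells for no effect and reference inhibitor wells for full effect; higher means more IMPase inhibition seen as more IP1 and lower FRET ratio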
# Target sequence (P97697 whole entry, looked up): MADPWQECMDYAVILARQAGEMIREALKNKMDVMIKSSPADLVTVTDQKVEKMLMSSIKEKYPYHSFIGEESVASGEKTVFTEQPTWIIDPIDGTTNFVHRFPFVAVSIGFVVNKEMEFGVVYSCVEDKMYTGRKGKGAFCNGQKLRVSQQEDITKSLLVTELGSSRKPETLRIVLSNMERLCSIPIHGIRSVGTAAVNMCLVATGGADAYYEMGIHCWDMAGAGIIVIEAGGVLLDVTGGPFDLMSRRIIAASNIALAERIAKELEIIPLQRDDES
#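 Cellular IMPase inhibition is scored as a rise in cytosolic IP1, detected by competitive TR-FRET between d2-labelled IP1 and a europium anti-IP1 antibody. M1-expressing CHO cells were stimulated with carbachol for 30 min at 37C, with lithium (50 mM LiCl) present in the buffer.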
# IMPase Li cell: qHTS Assay for Identifying the Cell-Membrane Permeable IMPase Inhibitors: Potentiation with Lithium. Potency, µM (top dose mostly 59.4 µM), inactives show at the top dose activity, negative = IMPase inhibition, usual class: inhibitors. CHO-M1 cells, IP1 TR-FRET (IP-One), carbachol + lithium. 210,000 compounds, 0.35% hits. AID 1457, 2008;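 also: IP1 builds up when IMPase is blocked and the TR-FRET signal falls; potency is read from the fitted curve at half-maximal effect; plate controls were basal vehicle for no effect and high inhibitor control for full effect; nearly all actives have a fitted effect of over 50% in size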
#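 IP1 accumulation measured by competitive TR-FRET in lysed CHO-M1 cells after 30 min compound exposure at 37C, with a small lithium addition to potentiate weak responses. Hill-equation AC50 from ratio and donor-channel data.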
# HPGD block: qHTS Assay for Inhibitors of HPGD (15-Hydroxyprostaglandin Dehydrogenase) | 15-hydroxyprostaglandin dehydrogenase [NAD(+)] (Homo sapiens), P15428 | purified HPGD, NADH fluorescence kinetic, PGE2 substrate | Potency, µM, without a hit: top-dose activity change, negative = inhibition, actives largely listed as inhibitors | 150,000 compounds, 4.3% hits; active = well fitted inhibition curve with a large enough effect, not every such curve was filed as active; inconclusive = small, poorly fitted or top-dose-only effect, or another doubt; inactive = no such curve, though single readings can be large or run the other way; also: potency is read from the fitted curve at half-maximal effect; % is scaled to controls: 0 for no effect and ±100 for the full control effect
# Target sequence (P15428 whole entry, looked up): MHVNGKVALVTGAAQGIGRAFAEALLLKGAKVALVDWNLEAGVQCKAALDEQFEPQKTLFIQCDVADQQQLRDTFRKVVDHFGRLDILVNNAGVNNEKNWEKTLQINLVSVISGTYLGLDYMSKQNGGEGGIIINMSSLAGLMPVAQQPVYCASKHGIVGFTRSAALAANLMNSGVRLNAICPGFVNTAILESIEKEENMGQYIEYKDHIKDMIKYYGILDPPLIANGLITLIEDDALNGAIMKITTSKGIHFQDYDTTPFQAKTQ
#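 NADH formation kinetics: reaction with 30 uM PGE2 and 1 mM NAD+ (final), 20 nM enzyme, Tris-HCl pH 8 with Tween 20, after 15 min compound preincubation at room temperature. Fluorescence change, last versus first of five reads.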
# HTT aggregate: qHTS Multiplex Assay to Identify Dual Action Probes in a Cell Model of Huntington: Aggregate Formation (GFP); AID 1688, 2009; 220,000 compounds, 1.1% hits; PC12 HttQ103-GFP aggregates, Acumen cytometry, 40 h; Potency, µM (series often up to 46.1 µM), inactives show at the highest dose activity change, negative = inhibition, actives largely listed as inhibitors; also: potency is read from the fitted curve at half-maximal effect; % is scaled to controls: 0 for no effect and ±100 for the full control effect; nearly all actives have a fitted effect of over 60% in size
#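 Read-out: GFP aggregate count by laser scanning cytometer (488 nm excitation, 500-530 nm emission, 1–25 µm objects >6 SD above background). Cells: PC12, inducible HTTex1-Q103-GFP, 100 nM tebufenozide; compounds titrated.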
# ALDH1A1 block: qHTS Assay for Inhibitors of Aldehyde Dehydrogenase 1 (ALDH1A1) | 220,000 compounds, 7.3% hits | Potency, µM (doses to about 75.3 µM), inactives show at the highest dose activity, negative = inhibition, most hits filed as inhibitors | Purified ALDH1A1, NADH fluorescence, propionaldehyde substrate; active = well fitted inhibition curve with a large enough effect, not every such curve was filed as active; inconclusive = small, poorly fitted or top-dose-only effect, or another doubt; inactive = no such curve, though single readings can be large or run the other way;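 also: potency is read from the fitted curve at half-maximal effect; plate controls were no enzyme wells and a reference inhibitor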
# Active calls of the source: *; ? = inconclusive; nt = not tested or not shown; ! = a repeat was not active; [ ] = another dose, or the depositor's remark. Unless noted, calls follow the shape of the dose curve; as a rule, active = well fitted curve in the direction sought with a large enough effect; inconclusive = small, poorly fitted or top-dose-only effect, or another doubt; inactive = no such curve, though single readings can be large; an effect the other way counts as inactive or inconclusive.
SMILES,HTT ATP protect,IMPase cell inh,IMPase Li cell,HPGD block,HTT aggregate,ALDH1A1 block
COc1cc(OC)nc(-n2ncc(Br)c(Br)c2=O)n1,nt,nt,-18%,-1%,4.5µM*,10µM*
Cn1c(=O)c(NCCc2ccccc2)c2c3c(cccc31)C(=O)c1ccccc1-2,-19%,-19,5%[38.3 µM],-15%,10µM*,3%
Cn1c(=O)c2c(-c3ccc(C(C)(C)C)cc3)n(CC3CCCO3)cc2n(C)c1=O (configuration not stated),-32%,2,-4%[38.3 µM],-19%,0%,?
O=[N+]([O-])c1ccc(O)c(NC(=S)Nc2ccccc2)c1,6%,13,13%[38.3 µM],?,9%,22µM*
Cc1cc(NC(=O)CSc2nc3ccsc3c(=O)n2CCCC(=O)NCCc2ccccc2)no1,-1%,nt,0%,nt,5%,10%
CN(C)C/C(Cl)=C(\Cl)c1ccccc1,-8%,-3,-1%[38.3 µM],-23%,-3%,7.1µM*
CCOCC(=O)Nc1ccc(Br)c(C)c1,-16%[1.9 µM],nt,-3%,nt,18%[9.22 µM],14µM*
COC(=O)/C(=N/Nc1ccccc1C)Sc1nnc(C(O)c2ccccc2)n1-c1ccccc1 (configuration not stated),-40%[10 µM],nt,-19%,32µM*,20%,-5%
Cc1cccc(N2C(=O)CC(N3CCN(Cc4ccc(Cl)cc4)CC3)C2=O)c1 (configuration not stated),15%,-1,17%[38.3 µM],-5%,10%,?
C=C1CCO[C@@]2([C@H](O)[C@@](C)(O)CO)NC(=O)[C@]1(O)NC2=O,9%[10 µM],nt,-13%,-8%,nt,7%[13.5 µM]
Cc1cc(NS(=O)(=O)c2ccc(NC(=S)NC(=O)c3ccc(C(C)(C)C)cc3)cc2)no1,nt,nt,13%,18µM*,20%,13µM*
O=C(O)CCn1cc(/C=C\C(=O)c2ccc(Cl)cc2)c(-c2cccc(Br)c2)n1,nt,-1,8%,25µM*,?,?
CC1(C(=O)CSc2n[nH]c(-c3ccccc3Cl)n2)CCC(=O)O1 (configuration not stated),17%,-9,2%[38.3 µM],-19%,-7%,?
COc1ccc(CNc2ncncc2-c2ccoc2)c(OC)c1,-31%,nt,8%,nt,nt,?
CCNc1nc(NC(C)C)nc(N(C)C#N)n1,32%[10 µM],nt,nt,nt,13%[9.22 µM],nt
Cc1ccc(C(=O)O/N=C2\CCSc3ccc(C)cc32)cc1,9%[10 µM],11,32%[38.3 µM],-13%,-8%,11%
Clc1ccc(Cl)c(Cl)c1Cl,-4%,nt,-29%,-8%,nt,1%
O=c1[nH]c(SCc2ccc(Cl)cc2)nc2c1CCC2,-12%,-5,-7%[38.3 µM],4.5µM*,-6%,-5%
O=C1C2=C(Nc3cc([N+](=O)[O-])ccc3N2)O[C@@H]1c1c[nH]c2ccc(COc3ccccc3)cc12,-11%[10 µM],nt,22%,-27%,nt,?
COc1ccc(NC(=O)CSc2nc3c(c(=O)n2-c2ccccc2OC)SCC3)cc1,17%[10 µM],-3,17%[38.3 µM],-5%,-8%,11µM*
CC(C)[C@@H](CC(=O)N[C@@H]1CCNC[C@H]1C(=O)N[C@H](CC(=O)N[C@@H](CCC(=O)O)CC(=O)O)Cc1c[nH]c2ccccc12)NC(=O)C[C@H](Cc1ccccc1)NC(=O)[C@@H]1CCCC[C@H]1N,0%[1.9 µM],nt,16%,-10%,nt,8%
N#C/C(=C\Nc1ccccn1)C(=O)C1CC1,-38%[10 µM],nt,3%,-4%,nt,-2%[13.5 µM]
COc1cc(N=Nc2cccc(S(N)(=O)=O)c2)c2ccccc2c1N,-21%[10 µM],nt,0%,-12%,10%[9.22 µM],7.9µM*!
O=C(O)[C@@H](O)c1ccc(F)cc1,-3%[10 µM],nt,4%,-4%,nt,1%[13.5 µM]
N#C/C=C1/NC(=O)c2ccccc2S1,3%[10 µM],1,0%[38.3 µM],2.2µM*,-10%,3%
SMILES,HTT ATP protect,IMPase cell inh,IMPase Li cell,HPGD block,HTT aggregate,ALDH1A1 block
CCc1cccc(N(CC(=O)NCc2ccc(F)cc2)C(=O)c2csnn2)c1,-1%[10 µM],nt,17%,nt,4%[9.22 µM],-9%
Cc1cccc(NC(=O)Cn2cc(C(=O)C3CCCCC3)c3ccccc32)c1,nt,-24,nt,nt,nt,nt
COc1cccc(Nc2cc(C)nc3nc(C)nn23)c1,-14%,7,-8%[38.3 µM],-11%,-8%,10%
CCOc1cc(NS(=O)(=O)c2ccccc2)c(OCC)cc1NC(=O)c1ccco1,-30%,-2,28%[38.3 µM],-12%,24%,7.9µM*
CCOc1ccccc1N1C(=O)c2ccc(C(=O)Nc3cccnc3)cc2C1=O,20%[10 µM],1,26%[38.3 µM],-17%,-2%,-10%
Cn1c(C(=O)N2CCN(C(=O)c3ccco3)CC2)cc2c(=O)n(C)c3ccccc3c21,-20%,5,-13%[38.3 µM],-22%,9%,20µM*
Cc1nn(-c2ccccc2)c2c1C(c1ccco1)C(C#N)=C(N)O2 (configuration not stated),-29%,-1,8%[38.3 µM],-15%,12%,1µM*
CC1(C)CC(=O)C2=C(C1)OC(N)=C(C#N)C21CCN(C(=O)OCc2ccccc2)CC1,-18%,20,28%[38.3 µM],-27%,16%,10µM*
COC(=O)c1sc(NC(=O)c2ccc(Cn3cc(Cl)cn3)o2)c(C#N)c1C,-8%,1,-10%[38.3 µM],16µM*,?,3.5µM*
COc1ccc(Br)cc1CNC(=O)CCc1nc(-c2ccccc2F)no1,-19%,-1,1%[38.3 µM],-6%,-22%,?
CCOc1ccc(NC(=O)C2CCN(c3nnnn3-c3ccccc3)CC2)cc1,11%[1.9 µM],0,5%,-3%,-9%,13µM*
CCN(Cc1ccccc1)c1ccc(/C=N/NS(=O)(=O)c2cccc([N+](=O)[O-])c2)cc1,nt,nt,3%,-19%,26%,6.3µM*
Cc1ccc(-c2csc(NC(=O)Cc3ccc(F)cc3)n2)o1,-29%,nt,18%,nt,-2%,3.5µM*
O=C1CCCc2nc(N3CCN(Cc4ccccc4)CC3)ncc21,-22%,3,-8%[38.3 µM],-18%,11µM*,-4%
CC(=O)Nc1ccc(S(=O)(=O)N2CCOCC2)cc1,9%[10 µM],-14,4%,2%,-5%,0%
